# Experimental data reported in PubChem BioAssay (NCI).
# This is part of a sample that, as a whole, favours compounds with a hit. Of some 83,000 tested, about 20% had one in any assay.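 Percent growth is the endpoint: 0 to 100 indicates growth inhibition (40 means 60% inhibition), 0 means no net growth, and negative values indicate cell death.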 Activity calls are given as the source filed them. The calls were made as follows: active = growth percent below 10; inactive = the rest.
# System: HL-60(TB) leukemia
# Experiment: NCI-60 one-dose screen, 48 h (100 = growth as untreated, 0 = no growth, -100 = all killed)
# Conditions: 10 µM unless noted
row,Compound,growth
1,COc1ccc(C(c2ccc(OCCN(C)C)cc2)c2cc3ccccc3c3ccccc23)cc1 (configuration not stated),3.59% (active)
2,Cc1cc2c(cc1C)N(C(=O)CCl)CCN2C(=O)CCl,-41.3% (active)
3,COC(=O)c1c2c(c(C)[n+]([O-])c1C)C(=O)C=C(NCc1ccc(F)c(Cl)c1)C2=O,-28.9% (active)
4,CCCCOc1nc2ccc(Cl)cc2cc1/C=C/C(=O)/C=C/c1ccc(Cl)cc1,61.2% (inactive)
5,C#Cc1nc(Nc2cc(C)[nH]n2)c2ccccc2n1,-38.8% (active)
6,O=C(CSc1nnc(-c2cc(-c3ccc(Cl)cc3)nc3ccccc23)n1-c1ccccc1)Nc1ccc(Cl)cc1,85.8% (inactive)
7,COC(=O)/C=C1/SC(=Nc2ccc(C(F)(F)F)cc2)N(CCc2c[nH]c3ccc(O)cc23)C1=O,-33.1% (active)
8,c1ccc(Nc2ccccn2)cc1,64.9% (inactive)
9,CCC(C)C1NC(=O)C(CC(C)C)NC(=O)C(C)NC(=O)C(C(C)C)NC(=O)C(CCCCN)NC(=O)C(CC(C)C)NC(=O)C(C(C)C)NC(=O)[C@H](C)NC(=O)C(C(C)CC)NC(=O)C(CCCN=C(N)N)NC(=O)C(CCCCN)NC(=O)C(CCCN=C(N)N)NC(=O)C(CCCCN)NC(=O)C([C@H](C)CC)NC(=O)C(CCCCN)NC1=O (some centres not stated),-39.5% (active)
10,O=C(O)c1ccc(-n2cc(/C=N/Nc3ccccc3)c(-c3ccc(F)cc3F)n2)cc1,15.1% (inactive)
11,CC(=O)Nc1cc2c(cc1Cl)Cc1cc(Cl)ccc1-2,114% (inactive)
12,C[C@]12CC[C@@H]3c4ccc(O)cc4CC[C@H]3[C@@H]1C[C@H](O)C2,52% (inactive)
13,Fc1ccc(Nc2ccnc(N3CCN(c4ccnc5cc(Cl)ccc45)CC3)n2)cc1,15.9% (inactive)
14,CNC(=O)c1c(NC(=O)c2ccc(C(C)C)cc2)sc2c(CN(C)C)c(O)ccc12,85.9% (inactive)
15,CCNCCNc1cc(C2CCCC2)c(C#N)c2nc3ccccc3n12,-59.3% (active)
16,NC(N)=Nc1cc2ccccc2c2ccccc12,46.4% (inactive)
17,CC(=O)OC[C@H]1O[C@@H](n2c(=O)cc(N)[nH]c2=O)C(OC(C)=O)[C@@H]1OC(C)=O (some centres not stated),107% (inactive)
18,O=S1(=O)N(Cc2ccccc2)[C@@H](Cc2ccccc2)C2O[C@H]2[C@H](Cc2ccccc2)N1Cc1ccccc1 (some centres not stated),46% (inactive)
19,CC(C)(C)[Si](C)(C)OC1[C@@H](CNC(=O)NC(=O)CCl)O[C@@H](n2cnc3c(N)ncnc32)[C@H]1O[Si](C)(C)C(C)(C)C (some centres not stated),-64.2% (active)

row,Compound,growth
1,Cc1n[nH]c(=O)n(/N=C\c2c[nH]c3ccccc23)c1=O,89.1% (inactive)
2,CC1c2ccccc2-c2ccccc2N1C (configuration not stated),106% (inactive)
3,Cc1[nH]c(C(=O)Nc2cccc(OC3CCNCC3)c2)c(Cl)c1Cl,54.9% (inactive)
4,Cc1ccc(/C=C/c2c(C(=O)/C=C/c3ccc(Cl)cc3)c(C)nc3ccccc23)cc1,-8.89% (active)
5,COc1ccc(-c2cnc3ccccc3n2)cc1,97% (inactive)
6,COC(=O)c1c(C)nc(C)c2c1C(=O)C(Br)=C(NCCCCO)C2=O,24.1% (inactive)
7,C=C(C)[C@H]1CC/C(C)=C/CC[C@]2(C)O[C@H]2CC/C(COC(C)=O)=C\C1=O,117% (inactive)
8,O=c1c2ccccc2c(Br)c(Br)c2ccccc12,70.9% (inactive)
9,Cc1cccc(C)c1-c1cc(Cc2ccc(Cl)cc2)c(=O)[nH]n1,90.8% (inactive)
10,CCCCCCCCCCCCOB(OCCCCCCCCCCCC)OCCCCCCCCCCCC,107% (inactive)
11,NC(=O)NC(=O)c1ccc(Cl)cc1,95% (inactive)
12,CCOC(=O)CN1CCC(C(=O)OCC)CC1,116% (inactive)
13,COc1ccc2c(c1)-c1c(c3cc(OC)ccc3n(CCN(C)C)c1=O)C2=O,18% (inactive)
14,O=C(Nc1ccc(-n2ccc3c(NC(=O)c4ccccc4)nccc32)cc1)Nc1ccc(Cl)c(Cl)c1,-16.4% (active)
15,CCCCCCN(CCCCCC)CCCNc1nccc2ccccc12,-1.22% (active)
16,COc1cc2c(cc1OC)-c1ccc3cc4c(cc3c1N(CCN1CCCC1)C2)OCO4,-39.7% (active)
17,CC1(C)CC[C@]2(CO)CC[C@]3(C)[C@](O)([C@H](O)C[C@@H]4[C@@]5(C)CCCNC(C)(C)[C@@H]5CC[C@]43C)[C@@H]2C1,71% (inactive)
18,Cc1ccc(-c2csc(NC(=O)CSc3nc(N)cc(N)n3)n2)cc1,48.9% (inactive)
